In the library only some 2.6% were active in any assay of this set; here they are far more common.
TLR4-MyD88 BLA: blocks binding of human TLR4 to MyD88; O00206+Q99836; HeLa CL3-4 TLR4/MyD88 BLA complementation, FRET ratio; inhibition, % at 8.4 µM; actives 0.18% (n = 200,000); AID 861; in the data active means inhibition above about 25%;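 further: 0% = vehicle and 100% = reference inhibitor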
Granule exo inh: blocks lytic granule exocytosis. TALL-104 LAMP-1 surface exposure, flow cytometry; cells stimulated with thapsigargin and PMA. inhibition, % at 10 µM. actives 0.66% (n = 360,000). AID 651702;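 active means inhibition above about 55%, limit read from the data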
PRMT1 FP inh: inhibitors of human PRMT1 | inhibition, % at 2.79 µM | actives 1.3% (n = 370,000) | recombinant PRMT1, activity-based probe fluorescence polarization | Q99873;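 active means inhibition above about 21% made by adding two undisclosed values, limit read from the data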
NOD2-RIPK2 inh: inhibitors of human NOD2-RIPK2 interaction; O43353; CHO BLA complementation NOD2-RIPK2, CCF4 ratio; inhibition, % at 4.98 µM; actives 0.38% (n = 360,000); AID 624267; in the data active means inhibition above about 21%;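 further: 0% = vehicle only and 100% = reference blocker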
TLR9-MyD88 block: blocks human TLR9 binding to MyD88. CHO BLA complementation TLR9-MyD88, CCF4 FRET ratio. Q9NR96+Q99836. actives 0.21% (n = 340,000). inhibition, % at 4.98 µM. AID 504734;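 active means inhibition above the mean over all tested compounds plus 3 SD, cut at about 21% in these data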;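 further: 0% = DMSO only wells and 100% = clavulanate BLA inhibitor control wells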
ABHD5-PLIN5 inh: blocks binding of human ABHD5 to perilipin-5 | Split G. princeps luciferase complementation, luminescence, 4 h | inhibition, % at 4 µM | AID 602281 | actives 0.78% (n = 360,000) | Q00G26+Q8WTS1;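 active means inhibition above the mean inhibition across every tested compound plus 3 SD, cut at about 22% in these data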;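 further: 0% = DMSO only wells and the 100% control is not disclosed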
Target sequence (Q00G26 whole entry, looked up): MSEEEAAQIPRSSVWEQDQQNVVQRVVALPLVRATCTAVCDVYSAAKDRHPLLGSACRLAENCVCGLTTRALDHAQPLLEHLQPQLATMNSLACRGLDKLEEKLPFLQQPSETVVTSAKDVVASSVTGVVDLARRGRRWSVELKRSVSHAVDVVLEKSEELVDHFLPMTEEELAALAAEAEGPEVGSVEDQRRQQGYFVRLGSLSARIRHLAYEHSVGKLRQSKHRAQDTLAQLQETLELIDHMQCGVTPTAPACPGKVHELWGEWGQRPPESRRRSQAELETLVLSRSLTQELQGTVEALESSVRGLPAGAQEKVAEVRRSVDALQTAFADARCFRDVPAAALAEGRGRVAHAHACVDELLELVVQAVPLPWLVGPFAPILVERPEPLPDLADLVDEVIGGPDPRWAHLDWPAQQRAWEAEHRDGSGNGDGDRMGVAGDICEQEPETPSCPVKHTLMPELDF
Target sequence (Q8WTS1 whole entry, looked up): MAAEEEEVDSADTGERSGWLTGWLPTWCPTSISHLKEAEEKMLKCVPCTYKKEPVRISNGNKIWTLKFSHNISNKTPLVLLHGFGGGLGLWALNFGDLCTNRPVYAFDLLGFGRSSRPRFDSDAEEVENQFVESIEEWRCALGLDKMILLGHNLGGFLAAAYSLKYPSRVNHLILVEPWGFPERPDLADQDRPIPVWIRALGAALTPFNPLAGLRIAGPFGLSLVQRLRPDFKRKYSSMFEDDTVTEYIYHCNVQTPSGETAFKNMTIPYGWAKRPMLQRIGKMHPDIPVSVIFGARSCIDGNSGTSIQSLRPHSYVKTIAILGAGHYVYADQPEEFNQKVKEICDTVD
PRMT1 confirm: confirmation of human PRMT1 inhibitors; inhibition, % at 2.79 µM; shares compounds with PRMT1 FP inh; actives 42% (n = 3,300); AID 687036; recombinant His-PRMT1, activity-based probe fluorescence polarization;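 active means mean inhibition across replicates above the hit cutoff derived for the earlier primary screen, cut at about 22% in these data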
* marks the source's active call; other numbers are inactive results; . = not tested or not shown.

SMILES	TLR4-MyD88 BLA	Granule exo inh	PRMT1 FP inh	NOD2-RIPK2 inh	TLR9-MyD88 block	ABHD5-PLIN5 inh	PRMT1 confirm
O=C1CC(Sc2nnc(-c3ccccc3O)o2)C(=O)N1c1ccccc1 (stereo not given)	-5	30	66*	10	-9	16	65*
COc1cc(OC)cc(C(=O)NCC2CCN(C(=O)C(=O)c3cccs3)CC2)c1	.	.	4	.	.	.	.
O=C(/C=C/c1ccccc1)N1CCC[C@H]1CO	-4	-5	-3	-3	7	7	.
O=C1c2ccccc2NC(c2ccc(-c3cccs3)o2)N1O (stereo not given)	.	6	2	10	5	20	.
O=c1ccc2[n+]([O-])c3ccc(O)cc3oc-2c1	.	3	119*	-1	-4	7	69*
O=C(/C=C/c1ccco1)Nc1cc(Cl)ccc1C(=O)O	-2	5	25*	-2	0	9	9
Cc1ccc(Nc2c(-c3ccc(C)o3)nc3cnccn23)cc1	8	13	58*	10	9	20	10
Cc1cccc(/C=N/NC(=O)C(C)Nc2cccc3ccccc23)n1 (stereo not given)	3	-2	26*	11	-1	-49	2
S=c1[nH]cc(-c2ccccc2)n1-c1ccccc1	-3	0	34*	6	7	-11	12
CCC1C2CN(C(C)=O)CC=C2C(C#N)=C(N)C1(C#N)C#N (stereo not given)	6	16	5	-4	16	-4	.
O=C(O)CCCN1C(=O)/C(=C\c2ccco2)SC1=S	3	-1	28*	1	-7	0	17
CCOc1ccc(C(=O)Cc2ccccc2)cc1	.	6	-4	-3	-3	-3	.
COc1ccc(S(=O)(=O)NCc2cccnc2)cc1NC(=O)c1ccccc1C	.	-2	48*	-8	4	-57	6
O=C(CNS(=O)(=O)c1ccccc1)N1CCN(c2ncccn2)CC1	.	.	4	.	.	.	.
CC(=O)NC1C(=O)N=C(SCC(=O)Nc2c(C)cccc2C)NC1=O (stereo not given)	7	-1	42*	3	1	-20	15
Cc1ccc(-n2ccnc(SCC(=O)NCCc3ccccc3)c2=O)cc1F	.	0	59*	-4	2	-38	42*
COc1ccccc1NC(=O)CCCCCN1C(=O)c2cccc([N+](=O)[O-])c2C1=O	.	4	1	6	-13	-4	.
O=C(O)c1cnn2c(C(F)(F)F)cc(-c3ccco3)nc12	-8	-2	20	-4	-15	5	.
CC(=O)Nc1ccc(SCC(=O)NCC2(N3CCCCC3)CCCCC2)cc1	.	-1	41*	-9	-5	-25	37*
COc1ccc(C2SCCN2C(=S)Nc2ccc(Cl)cc2)cc1 (stereo not given)	0	-2	66*	-11	-1	-16	9
COc1cc(/C=C(/NC(=O)c2ccccc2)C(=O)N2CCOCC2)c([N+](=O)[O-])cc1OC	.	31	-2	3	-7	1	.
O=C(Nc1ccc(OC(F)F)cc1)c1ncc(Cl)c(Cl)c1Cl	-4	1	1	-5	-1	0	.
N#CCN1CCC(c2cc(-c3ccco3)n[nH]2)CC1	3	.	57*	.	.	.	3
O=C(CSC1CC(=O)N(c2ccc(C(=O)O)cc2)C1=O)Nc1ccc(Cl)cc1 (stereo not given)	8	-2	39*	6	2	-6	34*
Nc1cccn2c(-c3ccc(Cl)c(Cl)c3)cnc12	-6	23	32*	1	-5	3	-3
CCc1nc2ccc(C(=O)N(C)Cc3ccco3)cn2c1N(C)CCCc1ccccc1	.	34	3	3	.	12	.
C=CCN=C1NC(c2ccc(F)cc2)C(C(=O)OC)=C(C)N1C (stereo not given)	.	.	0	.	.	.	.
O=C(Nc1ccc2nc([C@H]3C[C@H](O)[C@@H](CO)O3)[nH]c2c1)NC(c1ccccc1)c1ccccc1	.	9	-1	3	.	-6	.
Nc1cccnc1Sc1cccc(Cl)c1	-6	-3	31*	2	9	2	4
COc1ccc(/C=C2\Sc3ccc(C(=O)NCc4cccnc4)cc3N(C)C2=O)cc1OC	-20	4	32*	-15	1	7	9
